The text below walks through data of PubChem BioAssay (NCATS).

SMILES strings stand for the structures. “And” between values parts separate entries of the source, which are not always exact repeats. Equal values may be shown once. Unmarked numbers belong to inactive results. Records with an inconclusive call do not appear. The source made the active and inactive calls. Unless noted, calls come from the whole dose curve; as a rule, active = well fitted curve in the direction sought with a large enough effect; inconclusive = small, poorly fitted or top-dose-only effect, or another doubt; inactive = no such curve, though single readings can be large; an effect the other way counts as inactive or inconclusive.

The target in experiment [1] is Phospholipid hydroperoxide glutathione peroxidase GPX4 (Homo sapiens) (UniProt P36969). The experiment is described as follows: Primary qHTS Assay for Inhibitors of Recombinant Selenoprotein Glutathione Peroxidase 4 (GPX4) (AID 1845192). Note: nearly all actives have a fitted effect of over 65% in size. Note: potency is the fitted concentration of half-maximal effect. The method, boiled down: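 qHTS, GR-coupled: GPX4 200 nM + cpd 30 min RT → GSH 1 mM, NADPH 0.5 mM, GR 100 nM → CHP 0.5 mM start; fluor 340/450 at t0 and t15 min; no-enzyme wells as control.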
For orientation: In qHTS, concentration-response curves come from the screen itself.

Experiment [2] addresses Androgen receptor (Homo sapiens) (UniProt P10275). The experiment is described as follows: qHTS assay for small molecule agonists of androgen receptor signaling (AID 588515; active = well fitted curve in the direction sought with a large enough effect in the signal ratio, with a control signal flat; the % refers to the signal ratio; note: % is set by controls: 0 for no effect and ±100 for the full control effect). Particulars: AR-UAS-bla HEK293, beta-lactamase ratio, agonist 16 h; hits give high values. The method, boiled down: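 Stimulation of an AR-responsive β-lactamase reporter in GripTite HEK293 cells was measured after 16 h compound exposure at 37 °C, via CCF4 fluorescence after 2 h RT. EC50 from Hill fits, normalized to R1881 at 30 nM.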

The target is the same in experiment [3]. The experiment is described as follows: qHTS assay for small molecule antagonists of androgen receptor signaling (AID 588516; active = well fitted curve in the direction sought with a large enough effect in the signal ratio, with a control signal flat, not every such curve was filed as active; the % refers to the signal ratio; note: % is set by controls: 0 for no effect and ±100 for the full control effect). The method in brief:
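AR-UAS-bla GripTite HEK 293 cells (2000/well) treated with compound titrations plus 10 nM R1881 for 16 h at 37C. Beta-lactamase read by CCF4 FRET (460/530 nm); IC50 from Hill fits, normalized to R1881 and DMSO control wells.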

The target of experiment [4] is Cytochrome P450 3A4 (Homo sapiens) (UniProt P08684). The experiment is described as follows: qHTS Assay for Activators of Cytochrome P450 3A4 (AID 885). Note: nearly all actives have a fitted effect of over 65% in size. The method in brief:
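Activators are scored by enhanced luminescence from CYP3A4 conversion of luciferin-PPXE (25uM, equal to KM) to luciferin, after 60 min at RT with an NADPH-regenerating system.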

Experiment [5] has as its target Ubiquitin carboxyl-terminal hydrolase 1 (Homo sapiens) (UniProt O94782). The experiment is described as follows: Inhibitors of USP1/UAF1: Pilot qHTS (AID 504865).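 Note: rhodamine fluorescence freed from ubiquitin-rhodamine substrate followed over time; top concentration of the series differs between compounds; % is set by controls: 0 for no effect and ±100 for the full control effect; nearly all actives have a fitted effect of over 35% in size.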 The method, boiled down:
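USP1/UAF1 complex at 1 nM preincubated 15 min at room temperature with compound, then Ub-Rho substrate added at 150 nM final. Fluorescence (480/540 nm) read kinetically in 50 mM HEPES pH 7.8, 0.5 mM EDTA, 1 mM TCEP, 0.1 mg/ml BSA, 0.01% Tween-20.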

Experiment [6] has as its target Luciferin 4-monooxygenase (Photinus pyralis) (UniProt P08659). The experiment is described as follows: Biochemical firefly luciferase enzyme assay for NPC (AID 624030).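 Note: purified P. pyralis luciferase at 10 nM with luciferin and ATP substrate; 0% = DMSO and -100% = full luciferase inhibition by PTC124 control; nearly all actives have a fitted effect of over 70% in size.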 The method in brief:
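Counter-screen for direct inhibition of the luciferase enzyme by approved-drug library compounds, run at 10 nM enzyme in 50 mM Tris acetate (final). Luminescence was read within 5 min of enzyme-buffer addition and normalized to PTC124 versus DMSO (0%).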

A short description of experiment [7]: S16 Schwann cell PMP22 intronic element beta-lactamase assay (AID 624044; calls by dose curve; note: nearly all actives have a fitted effect of over 15% in size; note: potency is the fitted concentration of half-maximal effect). The method, boiled down:
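Beta-lactamase reporter under a PMP22 intronic regulatory element in stable S16 rat Schwann cells; 24 h compound exposure. 460 nm blue signal normalized between DMSO (0%) and potassium clavulanate, with 535 nm FRET tracking viability; curves classed by r2 and response.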

Experiment [8] in a line: qHTS profiling for inhibitors of Plasmodium falciparum proliferation (AID 504749).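 Note: 0% = DMSO vehicle and full inhibition = artemisinin control; nearly all actives have a fitted effect of over 60% in size.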 The settings on record: P. falciparum in erythrocytes, SYBR Green DNA, 72 h, at 28.7 µM (top of the series). The method in brief: (§1)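 Quantitative HTS: compounds pinned into medium, infected erythrocytes added (0.3% parasitemia, 2.5% hematocrit), 72 h culture at 37 C under 5% CO2. Saponin/Triton lysis with SYBR Green I, overnight RT, then fluorescence read.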

A further experiment has as its system CP262. Described as above. The settings on record: P. falciparum in erythrocytes, SYBR Green DNA, 72 h; series mostly up to 28.7 µM. The method in brief:
as §1

The next experiment deals with CP335. The description is as above. Particulars: P. falciparum in erythrocytes, SYBR Green DNA, 72 h; series mostly up to 28.7 µM. The method in brief:
as §1

Another experiment concerns GB4. The experiment is described as above. The settings on record: P. falciparum in erythrocytes, SYBR Green DNA, 72 h; series mostly up to 28.7 µM. The method, boiled down: as §1
Another experiment deals with W2. Described as above. The settings on record: P. falciparum in erythrocytes, SYBR Green DNA, 72 h; series mostly up to 28.7 µM. The method in brief:
as §1

The target of experiment [9] is Estrogen receptor (Homo sapiens) (UniProt P03372). The experiment is described as follows: qHTS assay for small molecule antagonists of estrogen receptor alpha signaling (AID 588513; active = well fitted curve in the direction sought with a large enough effect in the signal ratio, with a control signal flat, not every such curve was filed as active; the % refers to the signal ratio; note: % is set by controls: 0 for no effect and ±100 for the full control effect). The method, boiled down:
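ER-alpha-UAS-bla GripTite HEK 293 cells in 2% charcoal/dextran-treated FBS medium; compounds titrated (1:2, duplicate), then stimulated with 0.5 nM 17-beta-estradiol for 18 h at 37C. CCF4 beta-lactamase fluorescence; Hill-fit IC50 and efficacy.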

For experiment [10], the target named is Cytochrome P450 1A2 (Homo sapiens) (UniProt P05177). The experiment is described as follows: p450-cyp1a2 (AID 410; calls by dose curve; note: potency is the fitted concentration of half-maximal effect). The method in brief:
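Luminescent demethylation readout: Luciferin-ME (100uM, equal to Km) turned over by 20nM CYP1A2 for 60 min at room temperature after NADPH regeneration addition, following 10 min compound preincubation. Normalization used 57 uM furafylline as full inhibition.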

The target in experiment [11] is Glucocorticoid receptor (Homo sapiens) (UniProt P04150). The experiment is described as follows: GR-EFC Redistribution (AID 451; calls by dose curve; note: potency is the fitted concentration of half-maximal effect). The settings on record: CHO-K1 GR-EFC translocation, beta-gal luminescence, 2 h. The method, boiled down: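 CHO-K1 cells stably expressing nuclear-localized β-gal enzyme acceptor and GR fused C-terminally to the enzyme donor fragment; ligand-driven nuclear translocation restores β-gal by complementation. Compounds titrated up to 46 uM final, 2 h at 37 °C; luminescence read.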

For experiment [12], the target named is Lysosomal acid glucosylceramidase (Homo sapiens) (UniProt P04062). The experiment is described as follows: Glucocerebrosidase-p2 (AID 348; in the data active = potency below about 10 µM; note: potency is the fitted concentration of half-maximal effect). The settings on record: purified GBA, blue fluorogenic substrate, 40 min. The method, boiled down: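 Normal human glucocerebrosidase (0.2 nM) with blue fluorogenic substrate (80 uM final) in citrate/phosphate pH 5.9 with 10mM sodium taurocholate, 0.01% tween-20; 40 min RT, NaOH/glycine stop; fluorescence Ex 365/Em 440; AC50 from a titration from 0.6 nM upwards.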

A short description of experiment [13]: NFAT Signaling Pathway (AID 444; active = well fitted curve in either direction with a large enough effect, not every such curve was filed as active;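 note: carbachol stimulus at about its EC50 of 1 µM final; % is set by controls: 0 for no effect and ±100 for the full control effect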). The settings on record: Jurkat NFAT-bla M1, carbachol, beta-lactamase ratio, 5 h; at 7.69 µM (top of the series) unless noted. The method in brief:
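Jurkat cells carrying an NFAT-driven β-lactamase reporter and co-transfected muscarinic M1 receptor were treated with compound plus carbachol (1 uM final, an EC50 level) for 5 h at 37 °C. CCF4 loading followed for 1 h at RT; 460/530 nm ratio gave %activity.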

Experiment [14] is described as follows: Stat Signaling Pathway (AID 446; active = well fitted curve in either direction with a large enough effect, not every such curve was filed as active). The method in brief:
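Emission at 460 and 530 nm (excitation 405 nm) reports SIE-controlled beta-lactamase in ME-180 cells. Cells received compound with 40 pM IL-6 for 5 hrs at 37 C; data scaled between 300 pM IL-6 and 125 nM JAK-inhibitor controls.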

The target in experiment [15] is Glucocorticoid receptor (Homo sapiens) (UniProt P04150). The experiment is described as follows: GR-GFP Redistribution (AID 450;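 active = compounds whose dose series gives a full or clear partial fitted curve of increased nuclear translocation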; note: potency is the fitted concentration of half-maximal effect). Particulars: U2OS GR-GFP nuclear translocation, laser cytometry, 2 h.

Androgen receptor (Homo sapiens), sequence (P10275 whole entry, looked up): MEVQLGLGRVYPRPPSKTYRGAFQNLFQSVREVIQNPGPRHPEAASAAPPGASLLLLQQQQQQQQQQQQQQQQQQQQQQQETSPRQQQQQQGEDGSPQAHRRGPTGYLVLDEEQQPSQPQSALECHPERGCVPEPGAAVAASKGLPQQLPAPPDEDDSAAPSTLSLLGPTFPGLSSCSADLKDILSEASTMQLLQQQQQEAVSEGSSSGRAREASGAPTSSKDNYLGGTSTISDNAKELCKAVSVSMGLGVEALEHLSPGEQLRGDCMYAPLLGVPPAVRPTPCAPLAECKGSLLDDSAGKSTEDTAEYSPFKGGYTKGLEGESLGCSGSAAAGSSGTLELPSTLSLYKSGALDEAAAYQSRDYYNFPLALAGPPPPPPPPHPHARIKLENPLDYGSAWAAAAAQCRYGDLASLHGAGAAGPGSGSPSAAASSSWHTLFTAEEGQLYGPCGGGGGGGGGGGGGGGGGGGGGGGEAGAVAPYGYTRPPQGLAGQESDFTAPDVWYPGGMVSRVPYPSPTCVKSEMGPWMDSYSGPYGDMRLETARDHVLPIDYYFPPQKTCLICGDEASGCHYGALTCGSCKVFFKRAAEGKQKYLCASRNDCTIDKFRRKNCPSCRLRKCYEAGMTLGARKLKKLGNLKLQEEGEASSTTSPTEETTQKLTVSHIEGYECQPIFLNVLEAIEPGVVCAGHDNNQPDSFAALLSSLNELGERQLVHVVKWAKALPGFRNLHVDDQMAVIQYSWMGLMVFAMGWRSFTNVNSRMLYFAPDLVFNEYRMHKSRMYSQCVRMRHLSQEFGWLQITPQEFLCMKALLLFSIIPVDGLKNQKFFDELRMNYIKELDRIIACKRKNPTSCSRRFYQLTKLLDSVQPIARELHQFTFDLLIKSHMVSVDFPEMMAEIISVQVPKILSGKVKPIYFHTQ
Cytochrome P450 3A4 (Homo sapiens), sequence (P08684 whole entry, looked up): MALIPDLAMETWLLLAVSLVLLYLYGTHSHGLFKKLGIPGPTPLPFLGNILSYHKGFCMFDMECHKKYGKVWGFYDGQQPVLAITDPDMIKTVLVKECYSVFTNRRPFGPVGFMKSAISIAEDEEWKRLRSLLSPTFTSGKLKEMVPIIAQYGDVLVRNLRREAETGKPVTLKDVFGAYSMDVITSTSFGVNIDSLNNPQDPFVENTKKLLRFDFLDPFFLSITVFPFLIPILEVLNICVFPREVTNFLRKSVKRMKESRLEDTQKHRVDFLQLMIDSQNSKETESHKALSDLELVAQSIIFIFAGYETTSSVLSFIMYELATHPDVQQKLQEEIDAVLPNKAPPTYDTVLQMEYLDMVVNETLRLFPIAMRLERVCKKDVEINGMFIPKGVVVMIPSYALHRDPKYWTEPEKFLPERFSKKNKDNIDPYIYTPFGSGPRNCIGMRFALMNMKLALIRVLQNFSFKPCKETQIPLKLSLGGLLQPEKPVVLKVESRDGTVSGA
Cytochrome P450 1A2 (Homo sapiens), sequence (P05177 whole entry, looked up): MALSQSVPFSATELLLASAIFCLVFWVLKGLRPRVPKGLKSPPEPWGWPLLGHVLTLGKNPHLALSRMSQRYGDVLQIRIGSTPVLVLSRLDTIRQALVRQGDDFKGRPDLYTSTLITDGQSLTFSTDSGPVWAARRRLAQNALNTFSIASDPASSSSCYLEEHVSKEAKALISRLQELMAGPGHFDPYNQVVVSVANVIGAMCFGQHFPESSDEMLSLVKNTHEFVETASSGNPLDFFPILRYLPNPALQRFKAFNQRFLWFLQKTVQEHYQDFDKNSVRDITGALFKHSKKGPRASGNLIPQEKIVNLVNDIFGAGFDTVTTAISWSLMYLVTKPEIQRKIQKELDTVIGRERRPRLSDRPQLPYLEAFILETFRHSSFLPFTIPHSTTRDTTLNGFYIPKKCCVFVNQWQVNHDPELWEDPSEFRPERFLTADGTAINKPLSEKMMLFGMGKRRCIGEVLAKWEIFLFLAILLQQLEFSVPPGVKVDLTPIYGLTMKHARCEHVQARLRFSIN
Phospholipid hydroperoxide glutathione peroxidase GPX4 (Homo sapiens), sequence (P36969 whole entry, looked up): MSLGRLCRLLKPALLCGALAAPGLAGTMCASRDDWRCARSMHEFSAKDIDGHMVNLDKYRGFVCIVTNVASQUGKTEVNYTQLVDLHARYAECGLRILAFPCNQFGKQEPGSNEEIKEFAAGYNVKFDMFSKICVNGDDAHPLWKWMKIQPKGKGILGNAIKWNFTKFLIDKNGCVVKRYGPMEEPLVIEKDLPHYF
Ubiquitin carboxyl-terminal hydrolase 1 (Homo sapiens), sequence (O94782 whole entry, looked up): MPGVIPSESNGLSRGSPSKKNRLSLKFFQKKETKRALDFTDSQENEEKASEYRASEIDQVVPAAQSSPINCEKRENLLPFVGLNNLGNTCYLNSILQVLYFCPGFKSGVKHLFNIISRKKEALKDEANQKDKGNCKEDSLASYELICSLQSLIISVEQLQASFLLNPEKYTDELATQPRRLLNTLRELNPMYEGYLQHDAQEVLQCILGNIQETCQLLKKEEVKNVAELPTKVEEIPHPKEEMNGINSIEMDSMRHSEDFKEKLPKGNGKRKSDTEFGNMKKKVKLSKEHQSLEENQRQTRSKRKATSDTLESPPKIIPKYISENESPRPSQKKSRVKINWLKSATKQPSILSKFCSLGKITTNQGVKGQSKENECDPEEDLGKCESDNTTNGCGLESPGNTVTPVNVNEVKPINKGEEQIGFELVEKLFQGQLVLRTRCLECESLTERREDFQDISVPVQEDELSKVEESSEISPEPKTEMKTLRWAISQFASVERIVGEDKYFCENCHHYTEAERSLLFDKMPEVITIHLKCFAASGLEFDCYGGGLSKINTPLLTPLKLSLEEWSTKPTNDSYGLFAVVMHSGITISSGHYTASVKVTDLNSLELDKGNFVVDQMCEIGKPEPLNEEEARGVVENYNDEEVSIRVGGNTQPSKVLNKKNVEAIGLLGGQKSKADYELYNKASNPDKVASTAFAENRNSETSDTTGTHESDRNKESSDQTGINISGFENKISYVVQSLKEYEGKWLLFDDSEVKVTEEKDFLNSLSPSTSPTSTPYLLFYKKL
Glucocorticoid receptor (Homo sapiens), sequence (P04150 whole entry, looked up, the tested form may be a part): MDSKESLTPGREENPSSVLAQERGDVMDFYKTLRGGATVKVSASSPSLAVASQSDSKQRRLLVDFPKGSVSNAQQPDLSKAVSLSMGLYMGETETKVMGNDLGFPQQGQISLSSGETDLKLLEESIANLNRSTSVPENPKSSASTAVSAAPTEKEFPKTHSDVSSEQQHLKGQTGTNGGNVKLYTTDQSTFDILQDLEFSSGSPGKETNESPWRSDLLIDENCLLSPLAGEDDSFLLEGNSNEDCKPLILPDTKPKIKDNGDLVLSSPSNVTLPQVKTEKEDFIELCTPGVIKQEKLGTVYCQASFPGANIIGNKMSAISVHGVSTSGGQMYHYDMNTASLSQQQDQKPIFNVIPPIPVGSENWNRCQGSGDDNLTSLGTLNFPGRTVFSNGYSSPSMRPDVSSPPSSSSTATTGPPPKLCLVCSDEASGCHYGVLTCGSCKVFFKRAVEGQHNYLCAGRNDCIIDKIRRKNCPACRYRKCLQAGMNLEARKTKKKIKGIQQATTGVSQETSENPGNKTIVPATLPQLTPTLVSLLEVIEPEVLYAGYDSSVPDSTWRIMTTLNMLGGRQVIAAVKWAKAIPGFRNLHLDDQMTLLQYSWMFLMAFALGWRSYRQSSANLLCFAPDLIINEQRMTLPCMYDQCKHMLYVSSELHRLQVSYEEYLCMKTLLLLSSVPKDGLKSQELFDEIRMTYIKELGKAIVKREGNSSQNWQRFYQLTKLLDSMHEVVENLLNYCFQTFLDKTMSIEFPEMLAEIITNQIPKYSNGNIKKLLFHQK
Estrogen receptor (Homo sapiens), sequence (P03372 whole entry, looked up): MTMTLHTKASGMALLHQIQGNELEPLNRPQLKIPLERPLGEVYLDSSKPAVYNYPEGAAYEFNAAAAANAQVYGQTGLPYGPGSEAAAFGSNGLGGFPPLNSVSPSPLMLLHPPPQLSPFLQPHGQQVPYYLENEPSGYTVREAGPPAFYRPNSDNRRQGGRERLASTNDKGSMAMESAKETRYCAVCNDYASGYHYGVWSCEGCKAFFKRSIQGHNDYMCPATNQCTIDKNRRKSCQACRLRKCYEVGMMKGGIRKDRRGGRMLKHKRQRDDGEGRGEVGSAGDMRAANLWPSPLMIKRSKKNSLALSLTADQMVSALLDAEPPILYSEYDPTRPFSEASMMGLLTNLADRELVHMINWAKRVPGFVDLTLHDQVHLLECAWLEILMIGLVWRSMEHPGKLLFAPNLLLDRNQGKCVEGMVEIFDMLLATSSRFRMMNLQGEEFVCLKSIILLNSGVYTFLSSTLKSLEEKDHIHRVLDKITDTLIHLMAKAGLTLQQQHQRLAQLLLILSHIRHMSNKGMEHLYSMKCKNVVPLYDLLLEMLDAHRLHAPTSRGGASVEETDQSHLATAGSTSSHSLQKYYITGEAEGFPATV
Luciferin 4-monooxygenase (Photinus pyralis), sequence (P08659 whole entry, looked up): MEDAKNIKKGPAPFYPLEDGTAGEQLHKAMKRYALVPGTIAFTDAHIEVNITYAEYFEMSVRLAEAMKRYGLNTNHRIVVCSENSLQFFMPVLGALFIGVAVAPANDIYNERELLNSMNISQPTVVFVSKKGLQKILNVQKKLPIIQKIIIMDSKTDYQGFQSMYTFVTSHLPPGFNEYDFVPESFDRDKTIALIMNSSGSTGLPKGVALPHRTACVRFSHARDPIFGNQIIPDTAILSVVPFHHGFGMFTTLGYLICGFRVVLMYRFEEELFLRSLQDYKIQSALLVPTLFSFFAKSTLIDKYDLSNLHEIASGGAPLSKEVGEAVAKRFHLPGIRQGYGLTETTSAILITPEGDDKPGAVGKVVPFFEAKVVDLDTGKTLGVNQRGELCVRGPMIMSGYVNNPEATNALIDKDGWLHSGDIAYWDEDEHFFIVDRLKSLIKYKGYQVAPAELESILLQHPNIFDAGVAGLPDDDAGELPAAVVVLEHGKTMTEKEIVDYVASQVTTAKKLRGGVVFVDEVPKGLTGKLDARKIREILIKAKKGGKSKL

Regarding `CSCC[C@H](N)C(=O)O`, in [1], the Potency result was “inactive”.
For `CCO`, the activation in experiment [2] is 30.9%. Besides, the outcome in [3] was inactive.
In the case of `COc1ccc2nc(N)sc2c1`, the result in [4] and in [3] was inactive. The activation in experiment [2] was 3.27% and 6.72%.
Consider `CC1=CC(C)(C)Nc2ccccc21`, for which the compound was classed as inactive in experiment [4].
As to `CC(C=CC1=C(C)CCCC1(C)C)=CC=CC(C)=CC(=O)Oc1c(C)c(C)c2c(c1C)CC[C@@](C)(CCC[C@H](C)CCC[C@H](C)CCCC(C)C)O2`, the outcome in [1] was “inactive [at 4.52 µM]”.
In the case of `CN(C)CCCCCCN(C)C`, the Potency result (in [5]; in experiment [6]; in experiment [7]; in the experiment with CP262; in the experiment on CP335; with GB4) was “inactive” throughout. Further, in the experiment on W2, the Potency result was “inactive”. Also, the values for the activity, negative = inhibition in experiment [8] (parasite line A) and in experiment [8] (parasite line B) were 13.6% and -6.83%, respectively.
With `c1ccc2c(c1)[nH]c1ccccc12`, the outcome in experiment [3] was inactive.
For the compound `S=C1NC=NC2N=CNC12` (stereo not drawn), the Potency entry (in [5]; in [6]; with CP262; with CP335; in the experiment with W2) was “inactive” in each case. Besides, in [7], the Potency is 17.8 µM (active). The activity, negative = inhibition in experiment [8] (parasite line A) is -17.9%; in [8] (parasite line B) it was -14.3%.
With `Nc1nc(Cl)nc2c1ncn2C1CC(O)C(CO)O1` (stereo not drawn), the Potency entry (in experiment [6]; in experiment [1]; with CP262; with CP335; in the experiment on GB4; in the experiment on W2) was “inactive” in each case. For the same compound, the Potency in experiment [7] is 3.55 µM (active).
Consider `CC(C)=CCCC(C)CCO` (stereo not drawn), for which the Potency entry in [5] and in [9] was “inactive” in each case. For the same compound, the activation in [2] was 11% and 2.32%. Besides, the call in [3] was inactive.
Consider `CCCCOCCO`, for which, in [9], the Potency entry was “inactive”.
Turning to `COc1c2ccoc2cc2oc(=O)ccc12`, the Potency in experiment [10] was 0.0158 µM (active); in experiment [11], more than 46 µM. Also, the Potency entry in experiment [9] is “inactive”.
Take `CCCCCCCCO`: in experiment [9], the Potency entry is “inactive”.
With `CN1CC(O)c2cc(N=NC(=N)N)c(O)cc21` (stereo not drawn), the Potency result in experiment [1] is “inactive”.
In the case of `COC(=O)CCCCC(=O)OC`, the Potency entry in [9] is “inactive”.
`[2H]N[C@@H](Cc1ccccc1)C(=O)N1CCC[C@H]1C(=O)N[C@@H](CCCNC(=N)N)C(=O)N1CCC[C@H]1C(=O)NCC(=O)NCC(=O)NCC(=O)NCC(=O)N[C@@H](CC(N)=O)C(=O)NCC(=O)N[C@@H](CC(=O)O)C(=O)N[C@@H](Cc1ccccc1)C(=O)N[C@@H](CCC(=O)O)C(=O)N[C@@H](CCC(=O)O)C(=O)N[C@H](C(=O)N1CCC[C@H]1C(=O)N[C@@H](CCC(=O)O)C(=O)N[C@@H](CCC(=O)O)C(=O)N[C@@H](Cc1ccc(O)cc1)C(=O)N[C@@H](CC(C)C)C(=O)O)[C@@H](C)CC`: the outcome in [1] is “inactive [at 9.73 µM]”.
Consider `c1ccccc1`, for which the Potency result in experiment [9] is “inactive”.
Take `CO[C@H]1C[C@@H]2CC[C@@H](C)[C@@](O)(O2)C(=O)C(=O)N2CCCC[C@H]2C(=O)O[C@H]([C@H](C)C[C@@H]2CC[C@@H](OCCO)[C@H](OC)C2)CC(=O)[C@H](C)/C=C(/C)[C@@H](O)[C@@H](OC)C(=O)[C@H](C)C[C@H](C)\C=C/C=C\C=C/1C`: the Potency in [1] was 3.98 µM (active).
For the compound `NC(=O)C1CCCN1C(=O)C(Cc1cnc[nH]1)NC(=O)C1CCC(=O)N1` (stereo not drawn), the Potency result in [1] was “inactive”.
The same measure, in the same setting: next, `CO[C@H]1/C=C\O[C@@]2(C)Oc3c(C)c(O)c4c(O)c(c(/C=N/N5CCN(C6CCCC6)CC5)c(O)c4c3C2=O)NC(=O)/C(C)=C\C=C/[C@H](C)[C@H](O)[C@@H](C)[C@@H](O)[C@@H](C)[C@H](OC(C)=O)[C@@H]1C`: 10 µM (active).
With `C1OCOCO1`, the Potency result (in [5]; in experiment [6]; in experiment [7]; with CP262; in the experiment on CP335; in the experiment on GB4) was “inactive” in each case. Also, the Potency entry in the experiment with W2 is “inactive”. Moreover, the activity, negative = inhibition in [8] (parasite line A) was -0.0178%; in experiment [8] (parasite line B) it was 3.44%.
As to `COc1cccc(-c2ccc3ncnc(NCc4ccc(OC)cc4OC)c3c2)c1`, the Potency in experiment [12] was more than 11.4 µM; in experiment [10], 2.51 µM (active); in experiment [15], more than 46 µM; in experiment [11] it was more than 46 µM. Further, the activity change, negative = inhibition in [13] was -18.9%. Also, the call in experiment [14] and in [4] was inactive. The Potency result in experiment [5] was “inactive”.
For the compound `CCCCC(CC)CN` (stereo not drawn), the Potency result in [9] is “inactive”. Besides, the activation in [2] was 5.31% and -4.67%. Also, the call in [3] was inactive.
Regarding `CN1CCN(c2nc(-c3cccnc3)nc3ccccc23)CC1`, the Potency in experiment [12] is more than 11.4 µM; in experiment [10] it was 3.16 µM (active); in [15] it was more than 46 µM; in [11] it was more than 46 µM. For the same compound, the activity change, negative = inhibition in experiment [13] was 11.1%. In experiment [4], the result was inactive. Further, in [5], the Potency result was “inactive”.
As for `CCCN(CCC)C(=O)SCC`, the activation in experiment [2] is 12.4% and -3.98%. Also, in experiment [3], the outcome was inactive.
